Compound activity: PubChem BioAssay, several laboratories
The full list was thinned out, with hits kept by preference.
PKA kinase inh – PKA (human) kinase inhibition | inhibition, % at 6 µM | PKA Kemptide phosphorylation, Kinase-Glo ATP luminescence | hit rate 0.1% among 65,000 | P17612;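 active = inhibition above the screen-wide mean inhibition plus 3 SD, cut at about 21% in these data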
ROCK2 inh – ROCK2 (human) kinase inhibition; purified ROCK2, Kinase-Glo ATP depletion luminescence; AID 604; inhibition, % at 6 µM; O75116; hit rate 0.35% among 60,000;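 active = inhibition above the screen-wide mean inhibition plus 3 SD, cut at about 18% in these data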;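 note: plate controls were DMSO wells for no effect and Y-27632 control wells after no-enzyme background subtraction for full effect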
DAT uptake mod – changed human dopamine transporter uptake under cocaine IC80; Q01959; LLC-PK1 hDAT cells, [14C]-dopamine uptake with cocaine IC80; actives deviate in either direction; B-score at 10 µM; hit rate 1.3% among 110,000;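 active = Z score or B-score, a plate-position-corrected score, falls beyond the plate's 99.7% confidence bounds, in either direction; inactive = both scores lie inside the 99.7% bounds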;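 note: scored against the spread of the other compound wells on the same plate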
D1 mod – allosterically modulates the human D1 dopamine receptor | HEK293 D1, CRE-luciferase, dopamine EC30 potentiation; actives deviate in either direction | B-score at 10 µM | hit rate 5.9% among 58,000 | AID 641;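 active = luminescence count or its row- and column-corrected plate score outside the 99.7% band of the plate's sample wells, on either side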
Numbers without * were called inactive.

How did CC(C)(C)c1ccc(OCC(=O)Nc2ccc(-c3nc4cccnc4o3)cc2)cc1 do in these assays?
DAT uptake mod: -0.11

How did Cc1ccc(Cn2c(C3CCCN3c3nc(-c4cc(Cl)c(N)c(Cl)c4)cs3)nc3cc(Cl)c(Cl)cc32)cc1 (stereo not given) do in these assays?
DAT uptake mod: -2.2

What do the screens show for `COc1ccccc1NC(=O)N(Cc1ccco1)Cc1cc2ccc(C)c(C)c2[nH]c1=O`?
PKA kinase inh: -15; ROCK2 inh: -6; DAT uptake mod: 2.6*; D1 mod: 1

Results for CN1C(=S)SC(/[N+]([O-])=C\c2cccs2)C1(C)C (stereo not given) ?
PKA kinase inh: 1; ROCK2 inh: 0; DAT uptake mod: -0.62; D1 mod: -7.5*

Results for CCc1nn2cc(-c3ccccc3)nc2s1 ?
PKA kinase inh: -2; ROCK2 inh: -12; DAT uptake mod: -0.54; D1 mod: -8.3*

Results for Cc1ccc(-c2nc3cc(NC(=O)C(C)C)ccc3o2)cc1 ?
PKA kinase inh: 6; ROCK2 inh: 2; DAT uptake mod: -0.14; D1 mod: -2.4*

Results for Cc1cc(C)c2c(N)c(C(=O)Nc3nccs3)sc2n1 ?
PKA kinase inh: 0; ROCK2 inh: 0; DAT uptake mod: -0.77; D1 mod: -6.6*

What do the screens show for `CCC(C)C(=O)Nc1cc(C(=O)OC)cc(C(=O)OC)c1` (stereo not given)?
PKA kinase inh: 0; ROCK2 inh: -3; DAT uptake mod: -0.12; D1 mod: -0.0041

Results for C=CCC1CCCC(=O)N2CC[C@H](O)C12 (stereo not given in full) ?
DAT uptake mod: -0.074

What do the screens show for `NC(CS(=O)O)C(=O)O` (stereo not given)?
DAT uptake mod: -1.2

How did Cc1cccc(N2CCN(c3nc4ccc(Cl)cc4n4cnnc34)CC2)c1C do in these assays?
PKA kinase inh: -2; ROCK2 inh: 2; DAT uptake mod: 0.8; D1 mod: -0.44

How did O=C(c1ccc(Br)o1)N1CCN(Cc2ccc3c(c2)OCO3)CC1 do in these assays?
PKA kinase inh: 8; ROCK2 inh: -1; DAT uptake mod: 0.52; D1 mod: -1.6

How did COc1ccc(C2C3=C(CCCC3=O)Nc3nc(-c4cc(OC)c(OC)c(OC)c4)nn32)cc1OC (stereo not given) do in these assays?
PKA kinase inh: 6; ROCK2 inh: 0; DAT uptake mod: 4*; D1 mod: -3*

What do the screens show for `COCOc1ccc(C=O)c(OCOC)c1`?
DAT uptake mod: -1.1

What do the screens show for `N#Cc1cccc(NC(=O)NCCc2c[nH]c3ccccc23)c1`?
PKA kinase inh: 8; ROCK2 inh: 22*; D1 mod: -3

How did Nc1nonc1-c1nc2ccccc2[nH]1 do in these assays?
PKA kinase inh: 19; ROCK2 inh: 61*; DAT uptake mod: -0.11; D1 mod: 0.0053

How did CCOc1ccc(NC(=O)N2CCC(n3c(=O)[nH]c4ccccc43)CC2)cc1 do in these assays?
PKA kinase inh: 9; ROCK2 inh: 8; DAT uptake mod: 2.8*

What do the screens show for `Cc1c(C(=O)NCCc2ccccc2)oc2ccc(S(=O)(=O)N3CCOCC3)cc12`?
PKA kinase inh: -8; DAT uptake mod: -0.68

What do the screens show for `O=C(CCCCCNc1nc(=S)[nH]c2ccccc12)N1CCN(c2ccccn2)CC1`?
PKA kinase inh: 0; DAT uptake mod: 2.8*; D1 mod: -0.0021

How did CCCC(=O)Nc1cc(-c2cn3cccnc3n2)ccc1OC do in these assays?
PKA kinase inh: -1; DAT uptake mod: -0.096; D1 mod: -3.4*

Results for Cn1nc(-c2ccccc2F)c2cc(C(=O)Nc3ccc4c(c3)OCCO4)sc21 ?
DAT uptake mod: -3.7

How did Cn1c(CCCNC(=O)c2ccccc2)nc2ccccc21 do in these assays?
PKA kinase inh: -6; DAT uptake mod: -0.81; D1 mod: -3.5*

How did CCOC(=O)Cc1csc(NC(=O)c2c(-c3ccccc3)noc2C)n1 do in these assays?
PKA kinase inh: -8; ROCK2 inh: -8; DAT uptake mod: 0.19; D1 mod: -0.26

How did C(=C\c1ccccc1)/CSc1nnc(-c2cccnc2)o1 do in these assays?
PKA kinase inh: 7; ROCK2 inh: 5; DAT uptake mod: 0.68; D1 mod: 0.21

Results for Cn1c(C(=O)N2CCN(C(=O)c3ccco3)CC2)cc2c(=O)n(C)c3ccccc3c21 ?
PKA kinase inh: 9; ROCK2 inh: 4; DAT uptake mod: 2.2*; D1 mod: 0.39

How did CCn1c2ccccc2c2nnc(SCC(=O)NCCOC)nc21 do in these assays?
PKA kinase inh: 6; ROCK2 inh: 5; DAT uptake mod: -0.13; D1 mod: 0.98

How did Cc1ccc(OCC(=O)Nc2nnn(C)n2)c(C)c1 do in these assays?
PKA kinase inh: 12; ROCK2 inh: 3; DAT uptake mod: -2.6*; D1 mod: -2

What do the screens show for `CCN1CCN(Cc2ccc(NC(=O)Nc3ccccc3Cl)cc2)CC1`?
PKA kinase inh: 5; ROCK2 inh: 1; DAT uptake mod: 0.041; D1 mod: -3.3*

What do the screens show for `CCN1CCN(c2cc(C)c3cc(NC(=O)c4ccc5c(c4)OCO5)ccc3n2)CC1`?
PKA kinase inh: -2; ROCK2 inh: 7; DAT uptake mod: 0.74; D1 mod: -5*

Results for O=C(Nc1ccc(-c2nc3ccccc3[nH]2)cc1)C1CCCO1 (stereo not given) ?
PKA kinase inh: -22; ROCK2 inh: -48; DAT uptake mod: 0.059; D1 mod: -5*

Results for Cc1ccc(C)n1/N=C1/NC(=O)CS1 ?
PKA kinase inh: 7; ROCK2 inh: 9; DAT uptake mod: -3.1*; D1 mod: -0.063

Results for CNC(=O)c1ccccc1NC(=O)c1cccc(S(=O)(=O)N2CCC(C)CC2)c1 ?
PKA kinase inh: 10; ROCK2 inh: 10; DAT uptake mod: 0.13; D1 mod: -3.7*

What do the screens show for `CC/C(=C\C(=O)c1ccncc1)Nc1ccc(O)cc1`?
PKA kinase inh: -5; ROCK2 inh: -2; DAT uptake mod: 3*; D1 mod: 0.22

What do the screens show for `Cc1ccc(C)c(-n2c(C)cc(/C=N/NC(=O)c3c(C)nc4cc(C)ccn34)c2C)c1`?
DAT uptake mod: 1.6

How did Cc1c(C(=O)NCCN2CCOCC2)oc2ccc(S(=O)(=O)N3CCCCCC3)cc12 do in these assays?
PKA kinase inh: -5; DAT uptake mod: 2*; D1 mod: -0.59

How did CCCc1nnc(NC(=O)c2cccc(OC)c2)s1 do in these assays?
PKA kinase inh: 12; ROCK2 inh: 6; DAT uptake mod: 0.37; D1 mod: -0.57

How did CC1CNCCN1S(=O)(=O)c1cccc2cnccc12 (stereo not given) do in these assays?
PKA kinase inh: 46*; ROCK2 inh: 107*; DAT uptake mod: 0.03; D1 mod: -0.039

Results for Cn1c(C(=O)Nc2ccc3c(c2)OCCO3)cc2c(=O)n(C)c3ccccc3c21 ?
PKA kinase inh: 5; ROCK2 inh: 3; DAT uptake mod: -0.25; D1 mod: -4.5*

How did Cc1onc(-c2ccccc2Cl)c1C(=O)N1CCc2ccccc2C1 do in these assays?
DAT uptake mod: -0.11

Results for c1ccc(-c2ccc(C3=Nn4c(Cn5nnc6ccccc65)nnc4SC3)cc2)cc1 ?
DAT uptake mod: 0.28

What do the screens show for `CCSc1ccccc1C(=O)NCc1ccco1`?
DAT uptake mod: 0.37

Results for O=C(Nc1ccc(S(=O)(=O)N2CCc3ccccc32)cc1)c1ccco1 ?
PKA kinase inh: -7; ROCK2 inh: -2; DAT uptake mod: -0.69; D1 mod: -4.9*

What do the screens show for `CCNC(=O)NC(=O)CSc1nc2ccccc2n1CCOC`?
DAT uptake mod: -0.77

How did CCCCCCCCCCn1c2c(c(=N)c3c1CCC3)CCC2 do in these assays?
DAT uptake mod: -0.7

How did COc1ccccc1N1CCN(C(=O)CSc2ccccc2)CC1 do in these assays?
DAT uptake mod: 1.9

Results for CCOC(=O)c1c(NC(=O)CSc2nnc(-c3cccnc3)n2Cc2ccco2)sc(C)c1C ?
PKA kinase inh: -3; ROCK2 inh: -1; DAT uptake mod: 0.53; D1 mod: 1
